# Compounds with a hit are over-represented: about 2.1% of the library has one in this group of screens.
# PrP 5UTR inh: inhibition of PrP 5' UTR reporter expression; cell-based PrP 5' UTR mRNA reporter, plate reader; inhibition, % (no concentration beside the values); 340,000 tested, 0.35% active; in the data active = inhibition above about 52%; also: 0 = median of the neutral control wells
# ugtP null kill: compounds lethal to S. aureus RN4220 ugtP deletion mutant | growth inhibition, % (no concentration beside the values) | 330,000 tested, 0.54% active | OD600 growth, 16 h; in the data active = growth inhibition above about 68%;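 also: plate controls were untreated wells for no effect and antibiotic for full effect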
# PrPC surface inh: cell surface PrPC inhibition, primary TR-FRET screen | inhibition, % at 13.8 µM | P04156 | TR-FRET read-out | 370,000 tested, 0.43% active | AID 720596; in the data active = inhibition above about 24%; also: 0% = median of the test wells and 100% = reference compound wells
# CCHFV vOTU inh: CCHFV vOTU protease inhibition; Pep-AMC fluorescence; inhibition, % at 11.5 µM; 370,000 tested, 0.55% active; AID 651958; in the data active = inhibition above about 30%; also: 0% = vehicle wells with enzyme and 100% = no enzyme wells
# PfHsp40 rescue: restores yeast growth despite PfHsp40 toxicity | S. cerevisiae expressing PfHsp40, growth rescue, ATP luminescence | growth rescue, % at 12.5 µM | 340,000 tested, 0.68% active; in the data active = growth rescue above about 28%, passing the limit was not always enough;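 also: yeast W303a lacking pdr1 and pdr3 grown in galactose medium; growth measured after three days at 30 °C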
# Sa RN4220 lethal: S. aureus RN4220 growth inhibition. OD600, 16 h. inhibition, % (concentration not given with the values). 330,000 tested, 0.33% active. AID 1259311; in the data active = inhibition above about 85%;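 also: plate controls were untreated cells for no effect and reference antibiotic for full effect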
# * marks the source's active call; other numbers are inactive results; ? = inconclusive; · = no result shown.
SMILES,PrP 5UTR inh,ugtP null kill,PrPC surface inh,CCHFV vOTU inh,PfHsp40 rescue,Sa RN4220 lethal
COc1ccccc1N1C(=O)Cc2ccccc2C1=O,-16,9,-4,30*,1,5
CCC(=NNC(=O)OC)c1ccc(OC(F)F)cc1,·,7,·,·,·,0
Cn1c(=NNC(=O)C2CCCCC2)sc2ccccc21,·,4,·,·,·,2
CC=C(C)C(=O)NCCN1C2=NCC(Cc3ccccc3)N2CC1Cc1ccc(O)cc1 (stereo unspecified),·,-13,·,·,·,0
COC(=O)NN=Cc1ccccc1Cl,·,6,·,·,·,2
CC(C)[C@@H]1CN=C(N)N1C[C@@H]1CCCN1C[C@H](C)N1C[C@@H](Cc2ccccc2)N(CCc2ccc(Cl)c(Cl)c2)C1=N,0,100*,·,·,4,101*
CCCCN1CC(=O)N2C3c4ccc(OC)cc4OCC3C(C(=O)OCC)[C@]2(C)C1=O (stereo partly specified),·,5,·,·,·,7
CC(=O)C(Cl)C(=O)Nc1ccccc1 (stereo unspecified),-25,2,5,0,0,6
Cn1c(SCc2ccccc2)nc(N)c(N=O)c1=O,·,95*,-7,-10,·,-4
CC(/C=C/c1ccccc1)=NO,·,3,·,·,·,4
CN(C)C1(CN=Cc2cc(Cl)cc([N+](=O)[O-])c2O)CCCCC1,-18,8,-13,14,42*,6
O=C1C=CC(=O)C2C1C1(Cl)C(Cl)=C(Cl)C2(Cl)C1(Cl)Cl (stereo unspecified),-5,97*,-4,14,54*,88*
Cc1cc(N2CCN(C)CC2)nc2ccc(NC(=S)NCCN3CCc4ccccc4C3)cc12,-10,0,-1,-17,49*,3
CC(C)C(=O)Nc1ccccc1C(=O)NN=Cc1ccc([N+](=O)[O-])cc1,·,-3,·,·,·,2
O=C(/C=C/c1ccccc1)c1cc(Br)ccc(=O)c1O,-28,99*,-19,-1,332*,99*
CCOc1cc(/C=N/NC(N)=S)cc(Br)c1OCc1ccccc1C,-36,·,·,·,83*,·
Cc1ccc(OCC(=O)NC(=S)Nc2ccc(S(=O)(=O)Nc3cc(C)on3)cc2)c(Br)c1,-24,-3,4,-15,73*,5
O=[N+]([O-])c1cc(Cl)c2cccnc2c1O,-21,100*,-16,23,142*,99*
CC1CN(c2nc3ccccc3cc2-c2ccccc2)CC(C)O1 (stereo unspecified),-26,91*,2,10,3,-7
ON=Cc1cc(Br)cc(Br)c1OCc1ccccc1,·,91*,·,·,·,-12
CC(O)C1CCC2C3CCC4CC(O)CC[C@]4(C)C3C(=NO)C[C@]12C (stereo partly specified),·,2,·,·,·,4
CCCCOc1ccc(-c2csc(N)n2)cc1[N+](=O)[O-],-79,8,6,14,141*,9
CCCCn1c(NC(=O)c2ccco2)c(S(=O)(=O)c2ccc(C)cc2)c2nc3ccccc3nc21,-17,-10,20,-12,1,2
CCOc1ccccc1N1CCN(C(=O)c2cc(-c3cc(OC)ccc3OC)nc3ccccc23)CC1,-1,-5,-3,-5,31*,13
Cc1cc(C(=O)NN=Cc2sc(N3CCOCC3)nc2-c2ccccc2)c(C)o1,·,95*,·,·,·,94*
SMILES,PrP 5UTR inh,ugtP null kill,PrPC surface inh,CCHFV vOTU inh,PfHsp40 rescue,Sa RN4220 lethal
CN(CC(=O)Nc1ccccc1Cl)C(=O)COC(=O)c1cccs1,7,-8,8,-14,-1,-1
Cc1csc2nc(O)c(C(=O)NC3CCCCC3)c(=O)n12,1,2,-1,-2,165*,6
CC(=NO)C(=O)NCc1ccncc1,·,-1,·,·,·,-3
ClCCN(CCCl)c1ccc(C=NNc2ncccn2)cc1,-49,0,6,24,35*,3
O=C(NN=Cc1cc([N+](=O)[O-])ccc1O)C1C2CCCCC21 (stereo unspecified),·,75,·,·,·,89*
Cc1nc2c(Cl)cc(Cl)cc2[nH]1,-22,-6,1,11,33*,5
Cc1cccc2[nH]c3c(N4CC=C(c5ccc(F)cc5)CC4)ncnc3c12,·,89*,-9,9,·,73
CC(C)C1C=C(C(=O)O)OC(OCc2ccc(CO)cc2)C1 (stereo unspecified),·,-1,·,·,·,8
COc1cc2c(c(OC)c1OC)-c1ccc(O)c(=O)cc1[C@@H](N)CC2,-13,5,-3,5,352*,-2
Cc1cc(F)ccc1S(=O)(=O)N(C(=O)c1ccncc1)c1ccc(OC(=O)c2ccncc2)cc1,-16,5,6,7,422*,4
COc1ccc(Sc2nc(-c3ccccn3)ncc2OC)cc1,2,3,7,-9,?,1
CC(=NO)C(C)/[N+]([O-])=C/c1nc(C)c(C)n1O (stereo unspecified),·,-7,·,·,·,-15
O=C1C=C(NCCc2cc(Br)c(O)c(Br)c2)C(=O)c2ncccc21,-36,·,-33,108*,1,·
CCOC1OC(C(=O)N2CCN(Cc3ccccc3)CC2)=CC(c2ccccc2)C1CCCO (stereo unspecified),·,2,·,·,·,4
Cc1ccc(Nc2nc(-c3ccccc3)c(CC(=O)O)s2)cc1,-38,-4,5,0,·,-2
COc1ccc(N2C(=O)[C@@H]3[C@H](C2=O)[C@H]2c4ccccc4C=CN2[C@@H]3C(=O)Nc2ccccc2)cc1,-30,-3,8,9,1,-1
CC[C@@H](C)[C@@H]1CN([C@@H](CN2CCC[C@H]2CN2C(N)=NC[C@H]2CC(C)C)C(C)C)C(=N)N1CCCC1CCCC1,-5,101*,-2,-2,1,100*
COc1ccccc1C(=O)O/N=C(\N)c1ccccn1,-67,9,-7,7,-2,2
Nc1nonc1C(=O)NN=Cc1cc(Br)ccc1O,·,5,·,·,·,8
COc1ccccc1/C=C/CN1CCN(Cc2ccc(C)o2)C(CCO)C1 (stereo unspecified),-24,4,-4,-12,0,4
CCOc1ccc(N2C(=O)Nc3ccccc3C2(O)C(=O)NCc2ccc3c(c2)OCO3)cc1 (stereo unspecified),-14,-1,-10,-7,-1,2
CCCCOc1ccc(C2=CSC3=NCCN23)cc1[N+](=O)[O-],-27,3,-8,3,0,0
COc1ccc(C(=O)NN=Cc2c(CO)cnc(C)c2O)cc1,·,7,·,·,·,2
COC(=O)c1ccc(Oc2nc(C)cc(Oc3ccccc3)n2)cc1,-27,4,7,3,2,8
COc1cc(S(=O)(=O)NC2CCCCC2C)ccc1F (stereo unspecified),-12,-1,-5,11,98*,2

# From PubChem
